# Measured values as given in PubChem BioAssay AID504444 (National Center for Advancing Translational Sciences (NCATS), 2011).
# In all, about 360,000 compounds went through this assay and about 7,500 (2.1%) were called active. Another 20% or so got no clear call; they are omitted. The full list was thinned out, with actives kept by preference. Unmarked numbers belong to inactive results. Calls follow the shape of the dose curve; as a rule, active = well fitted inhibition curve with a large enough effect; inconclusive = small, poorly fitted or top-dose-only effect, or effect the other way; inactive = flat fitted curve, though single readings scatter.
# Assay: Nrf2 qHTS screen for inhibitors; also: nearly all actives have a fitted effect of over 60% in size
# Settings: A549 ARE-Fluc reporter, luciferase luminescence, 18-24 h; series mostly up to 46 µM; activity change, negative = inhibition: at the top concentration
# From the text: NIH Molecular Libraries Probe Production Network [MLPCN]
# NIH Chemical Genomics Center [NCGC]
# Assay Provider: Shyam Biswal, Johns Hopkins University
# Nrf2 is a transcription factor that maintains cellular redox homoestasis and protects cells from xenobiotics. Nrf2 binds to the antioxidant response element (ARE) to induce gene expression of a broad spectrum of genes that encode for antioxidants. […] Finding a small molecule that act as an inhibitor of Nrf2 function would represent a novel therapeutic target that could lead to improvement in survival of patients undergoing chemo- and/or radio- therapy.
# This is the Nrf2 activity measured in the luminescent read.
# 1. Shibata, T., et al., Genetic Alteration of Keap1 Confers Constitutive Nrf2 Activation and Resistance to Chemotherapy in Gallbladder Cancer. Gastroenterology, 2008.
# 2. Sjoblom, T., et al., The consensus coding sequences of human breast and colorectal cancers. Science, 2006. 314(5797): p. 268-74.
# NCGC Assay Protocol Summary:
# A concentration-response assay was performed with A549 ARE_Fluc cells which are suspended in 5% FBS OPTI-MEM. Five uL were dispensed into 1536-well white TC-treated plate using the Kalypsys dispenser to achieve a density of 5000 cells/well in all columns except column 1. The plate is incubated at 37deg C at 5% CO2 for 2 hours before 23 nL of compounds are added with the Kalypsys pin tool equipped with a 1,536-pin array containing 10-nL slotted pins (FP1S10, 0.457-mm diameter, 50.8 mm long; V&P Scientific). The control compounds Budesonide and Staurosporine are both added at a concentration of 2mM and Budesonide is also added as a 1:10 titration, starting at 200uM, to achieve dose-response. After an 18-24 hour incubation at 37deg C at 5% CO2, 5ul of medium is added to column 1. Afterwards 1ul of 5x of CellTiter-Fluor (Promega) is added to every well. The plate is then incubated at 37deg C at 5% CO2 for 30 minutes before they are read on the ViewLux (Perkin Elmer) for a fluorescent read Ex=405(10)/Em=525(10) for a 3 second exposure, 2x binning, and high gain. Then 3 uL of 3x BugLite is dispensed into all wells and the plate is incubated at ambient room temperature for 15 minutes. Afterwards another ViewLux read is performed using the clear filter to get a luminescent read with the settings of 40 second exposure, 2x binning, and high gain. Cytotoxicity is assessed through the first fluorescent read and then biochemical activity against Nrf2 is measured in the luminescent read.
# % is scaled to controls: 0 for no effect and ±100 for the full control effect; potency is read from the fitted curve at half-maximal effect.
Structure (SMILES),"activity change, negative = inhibition [%]",Potency
CCOc1ccc(CNC(=O)c2cccc(Nc3nc4ccccc4n4nnnc34)c2)cc1OC,–,7.31 µM (active)
Cn1cc(C(=O)OCC(=O)N2CCCC2)c2ccccc21,5.8,–
c1ccc(Cc2nn3c(Cn4cnc5ccccc54)nnc3s2)cc1,–,23.1 µM (active)
C=C(C)C1(CCCC)C(=O)NC(=S)NC1=O,-1.08,–
C[C@]12CC[C@H](O)CC1=C([N+](=O)[O-])CC1C2CC[C@@]2(C)C1CC[C@@H]2O (stereo not given in full),0.87,–
CC/C(=N\NC(=O)c1ccccc1O)c1c(O)n(Cc2ccccc2)c(=O)[nH]c1=O,8.94,–
COC(=O)C1=C(c2ccc(Cl)c(C(F)(F)F)c2)C[C@@H]2CC[C@H]1N2C(=O)NC(C)C,-21.4,–
Cc1nn(-c2ccccc2)c(C)c1NC(=O)COC(=O)Cc1ccccc1,-2.94,–
CC(CC(C#N)(c1ccccc1)c1ccccc1)N1CCCCC1 (stereo not given),3.56,–
Cc1ccccc1NC(=O)COC(=O)c1cc(C)n(C2CC2)c1C,3.85,–
O=P1(Oc2ccccc2)CC(O)C(O)C(COCc2ccccc2)O1 (stereo not given),9.74,–
O=C1NC(=O)C(CCOc2ccccc2)(CCc2ccccc2)C(=O)N1,-22.3,–
COc1ccc2c(c1)[C@]13CCCCC1C(C2)N(C)CC3 (stereo not given in full),-3.89,–
CN(C)C(=O)Oc1ccc(NC(=O)N2CCOCC2)cc1,3.42,–
COC1C(O)C(C)OC(OC2CCC3(C=O)C(CCC4C3CCC3(C)C(C5=CC(=O)OC5)CCC43O)C2)C1O (stereo not given),–,0.0231 µM (active)
COC(=O)C1=C(c2ccccc2)C[C@@H]2CC[C@H]1N2C(=O)NCc1ccco1,6.49,–
C[C@]12CCC3C(CC[C@H]4[C@H](O)[C@H](O)CC[C@]34C)C1CCC2=O (stereo not given in full),-6.32,–
CC(=O)c1c(O)n(C2CCCCCC2)c(=O)[nH]c1=O,-21.3,–
CCCCCCCCCCCCn1ccc(=N)cc1,–,20.6 µM (active)
COC(=O)C1=C(c2cc3ccccc3s2)C[C@@H]2CC[C@H]1N2C(=O)NC(C)C,-24.6,–
CCN1C(=O)NC(=O)C2(CCCC2)C1=O,-20.2,–
COc1ccc(C2NCc3ccc4c(c3-n3cccc32)OCO4)cc1OC (stereo not given),-14.8,–
CC1C(=O)OC2CCN3CC=C(COC(=O)C(C)(O)C1(C)O)C23 (stereo not given),4.37,–

Structure (SMILES),"activity change, negative = inhibition [%]",Potency
CCCn1c(C(=O)c2ccccc2OC)nc2ccccc21,4.64,–
C[C@]12CCCCC1=CC(=O)C1C2CC[C@@]2(C)C1C[C@@H](F)[C@@H]2O (stereo not given in full),-20,–
O=C(Nc1cccc(OC(=O)N2CCCCC2)c1)N1CCOCC1,–,16.4 µM (active)
COP(=O)(NS(=O)(=O)c1ccccc1)OC,0.416,–
O=C1C2(Cl)C3(Cl)C4(Cl)C(Cl)(Cl)C5(Cl)C3(Cl)C1(Cl)C5(Cl)C24Cl (stereo not given),-14,–
CCC1(CC(C)c2ccccc2)C(=O)NC(=O)NC1=O (stereo not given),-20.9,–
C[C@]12CCC3C(CC[C@H]4C[C@@H](O)CC[C@]34C)C1CC[C@@H]2O (stereo not given in full),-12.6,–
CCC(=NCCc1ccccc1)c1c(O)n(C2CCCCC2)c(=O)[nH]c1=O,–,20.6 µM (active)
CCC(C)(O)C(=O)OC1C(=O)OC2CC3C(C)=CC(=O)C(O)C3(C)C3C4(O)OCC23C1C(C)C4O (stereo not given),–,0.58 µM (active)
CCCCC(=O)N/N=C/c1c(O)n(CCC2=CCCCC2)c(=O)[nH]c1=O,–,18.4 µM (active)
COC1=CC=C2[C@H]3Cc4ccc(OC)c5c4[C@@]2(CCN3C)C1O5 (stereo not given in full),-4.83,–
CNCC(O)c1cc(F)c(OCc2ccccc2)c(OCc2ccccc2)c1F (stereo not given),12.1,–
Oc1ccc2c3c1OC1[C@H](O)CC[C@@]4(O)[C@@H](C2)N(CC2CC2)CC[C@]314 (stereo not given in full),–,inactive
CC1CC=CCC12C(=O)NC(=S)NC2=O (stereo not given),13.2,–
c1cc2c(cc1C1OCC3C(c4ccc5c(c4)OCO5)OCC13)OCO2 (stereo not given),-12.8,–
CCN(CC)C(=O)Oc1ccc(NC(=O)N2CCOCC2)cc1,-7.97,–
CC(=O)C1(O)CCC2C3CCC4=C(Cl)C(=O)CCC4(C)C3CCC21C (stereo not given),-13.3,–
CC12CCC(O)CC1CCC1C2CCC2(C)C(C(=O)CC(O)C(F)(F)F)CCC12 (stereo not given),-6.35,–
CC(C)Oc1cccc(C(=O)C2CCCN(C3CCOCC3)C2)c1 (stereo not given),-9.14,–
CCCCC(=O)N/N=C/c1c(O)n(-c2ccccc2)c(=O)[nH]c1=O,5.34,–
C[C@]12CC[C@H](O)C[C@H]1CC[C@@H]1C2CC[C@]2(C)[C@@H](C3=CC(=O)OC3)[C@@H](O)C[C@]12O (stereo not given in full),–,1.84 µM (active)
CCOC(=O)CC(SP1(=S)OCC2(CCCCO2)C(C2CCCCO2)O1)C(=O)OCC (stereo not given),-7.98,–
